Data as given in PubChem BioAssay (EPA / NIEHS).
Inconclusive results are not listed. Calls of active or inactive are those of the source. How the source made its calls: active means hit-call score of the fitted dose curve at least 0.9, where 1 is the maximum; inconclusive means response in the unintended direction; inactive means score below 0.9.

Test: CCTE_Shafer_MEA_acute_AB: CCTE's Alamar Blue Assay for Cytotoxicity in the Neural Acute Assay, Shafer Lab (AID 2284069);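 further: active compounds lower the viability signal compared with DMSO wells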
Protocol: CCTE_Shafer_MEA_acute assay is conducted using Axion Biosystems 48 well microelectrode array (MEA) plates and Maestro recording system. Each well of the MEA plate contains a grid of 16 microelectrodes embedded in the culture surface. Electrically active cells, such as neurons, can be cultured over the electrodes, and electrical activity in these cells can be recorded extracellularly. The spontaneous firing of neurons is captured from each electrode on a microsecond timescale providing both temporally and spatially precise data. […] The CCTE_Shafer_MEA_acute assay uses primary cultures of rat cortical neurons. As these cultures mature over time, neural networks develop functional activity and form cohesive networks in which electrical activity can be highly coordinated. Baseline 40-minute recordings are made on days post-plating 13 or 15, followed by a secondary 40-minute recording after chemical exposure.CCTE_Shafer_MEA_acute_AB is a component of the CCTE_Shafer_MEA_acute assay. It measures the resazurin reduction using fluorescence.Data from the assay component CCTE_Shafer_MEA_acute_AB was analyzed into 1 assay endpoint. This assay endpoint, CCTE_Shafer_MEA_acute_AB, was analyzed in the positive analysis fitting direction relative to DMSO as the negative control and baseline of activity. Using a type of viability reporter, loss-of-signal activity can be used to understand cell viability.
Metabolic activity was determined using the CellTiter Blue (CTB) assay (Promega Cat. #8081), following the manufacturer's instructions with the following modifications. Following the removal of the 50 uL sample for the LDH assay, 450 uL of media was removed from each well and replaced with 200 uL of fresh media containing a 1:6 dilution of CTB reagent for the determination of metabolic activity. Fluorescence was measured in a Fluorostar Optima fluorimeter using an excitation wavelength of 544 nm and an emission wavelength of 590 nm.
In the case of `Cn1c(=O)c2c(ncn2C)n(C)c1=O`, the outcome is reported as “inactive”.
In the case of `O=P(OC(CCl)CCl)(OC(CCl)CCl)OC(CCl)CCl`, the outcome is reported as “inactive”.
With `O=C(O)CCN(C1(C(=O)NO)CCCC1)S(=O)(=O)c1ccc(Oc2ccc(F)cc2)cc1` the outcome was “inactive”.
With `CCCCC(CC)COC(=O)CCCCCCCCC(=O)OCC(CC)CCCC` (centres undefined) the outcome was “inactive”.
In the case of `CC[C@H]1CC[C@H](NCc2cc3c(cc2OC)[C@H]2C[C@H]2C(=O)N3C)[C@H](c2ccccc2)N1`, the outcome is reported as “inactive”.
With `O=C(O)c1cc(N=Nc2ccc(S(=O)(=O)Nc3ccccn3)cc2)ccc1O` the outcome was “inactive”.
With `CCOC(=O)c1ccc(C2CCC(NC[C@H](O)COc3ccc(O)c(NS(C)(=O)=O)c3)CC2)cc1` (some centres undefined) the outcome was “inactive”.
In the case of `Cc1[nH]cnc1C[C@H]1CCc2c(C)c3ccccc3n2C1=O`, the outcome is reported as “inactive”.
With `CC(C)=CCCC(C)=CC=O` the outcome was “inactive”.
With `CC[C@H]1OC(=O)[C@H](C)[C@@H](O[C@H]2C[C@@](C)(OC)[C@@H](O)[C@H](C)O2)[C@H](C)[C@@H](O[C@@H]2O[C@H](C)C[C@H](N(C)C)[C@H]2O)[C@](C)(O)C[C@@H](C)C(=O)[C@H](C)[C@@H](O)[C@]1(C)O` the outcome was “inactive”.
In the case of `CCCN(C1CCN(C(=O)C2CCNCC2)CC1)[C@@H]1CCc2ccc(OC)cc2C1`, the outcome is reported as “inactive”.
For `COc1ccc2sc(C(=O)Nc3nnn[nH]3)c(OC(C)C)c2c1`, the outcome was “inactive”.
In the case of `On1ccccc1=S`, the outcome is reported as “inactive”.
With `CCCCCCCCCCCCc1ccccc1` the outcome was “inactive”.
